Measurements as given in article PMC5540273 (PLoS ONE, 2017).

Tests used:
Settings in all cases: concentration: 1 μM,replicates: in singlicate; n = 1
[1] = system: FYN
[2] = system: GAK
[3] = system: T1, GCN2(Kin.Dom.2,S808G)
T1 construct: gene EIF2AK4

[4] = system: GRK1
[5] = system: T2, GRK2
T2 construct: gene ADRBK1

[6] = system: T3, GRK3
T3 construct: gene ADRBK2

[7] = system: GRK4
[8] = system: GRK7
[9] = system: GSK3A
[10] = system: GSK3B
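Also: KINOMEscan kinase panel screen.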

Row | SMILES | %Inh [1] [%] | %Inh [2] [%] | %Inh [3] [%] | %Inh [4] [%] | %Inh [5] [%] | %Inh [6] [%] | %Inh [7] [%] | %Inh [8] [%] | %Inh [9] [%] | %Inh [10] [%]
1 | Cl.Oc1cc(-c2nc(-c3ccccc3)[nH]c2-c2ccncc2)ccc1Cl [SB-386023] | 40 | 43 | 20 | 2 | 0 | 0 | 20 | 7 | 17 | 40
2 | NC(=O)c1cc(-c2ccccc2)cc2c(C3CCNCC3)c[nH]c12 [GSK301362] | 21 | 15 | 38 | 0 | 0 | 0 | 2 | 0 | 0 | 14
3 | Cl.Cl.NC[C@H](Cc1ccc(C(F)(F)F)cc1)NC(=O)c1cc(Br)c(-c2ccnc3[nH]ccc23)s1 [GSK1487252] | 15 | 0 | 4 | 93.7 | 35 | 75 | 8 | 95.3 | 0 | 18
4 | Cc1occc1-c1nc(N)c(OC[C@@H](N)Cc2c[nH]c3ccccc23)cc1-c1cc2c(C)n[nH]c2cn1 [GSK1660450] | 87 | 87 | 0 | 74 | 0 | 0 | 49 | 87 | 95.7 | 97.9
5 | CCn1c(-c2nonc2N)nc2c(C#CC(C)(C)O)nc(OCCN)cc21.Cl.Cl [GSK902056] | 0 | 9 | 9 | 19 | 0 | 39 | 14 | 0 | 63 | 36
6 | Cc1ccc2c(-c3ccncc3)c(-c3ccc(F)cc3)nn2c1.Cl [GW461484] | 26 | 84 | 28 | 0 | 0 | 0 | 0 | 66 | 26 | 16
7 | Cl.Cl.NC[C@H](CC1CCCCC1)NC(=O)c1cc(Br)c(-c2ccnc3[nH]ccc23)s1 [GSK1581427] | 25 | 71 | 0 | 90.2 | 0 | 44 | 88 | 90 | 0 | 13
8 | Nc1nc(Nc2ccccc2)cc(-c2ccc3c(N)n[nH]c3c2)n1 [GSK2225749] | 12 | 63 | 0 | 0 | 74 | 0 | 73 | 0 | 0 | 0
9 | CC(C)Nc1cc(-c2ccc3c(N)n[nH]c3c2)nc(N)n1 [GSK2221681] | 33 | 0 | 0 | 0 | 0 | 0 | 34 | 0 | 0 | 4
10 | C[C@@H]1CCN(C(=O)CC#N)C[C@@H]1N(C)c1ncnc2[nH]ccc12 | 8 | 19 | 0 | 15 | 0 | 0 | 0 | 25 | 0 | 0
11 | CN(C)CC(O)COc1ccc(Nc2nccc(-c3cnn4nc(N5CCOCC5)ccc34)n2)cc1 (centres unmarked) [GW767488] | 15 | 75 | 56 | 23 | 0 | 0 | 81 | 37 | 4 | 61
12 | O=C(NCCCN1CCOC1=O)c1cnc(NCc2cc(Cl)ccc2Cl)nc1NC1CCCC1 | 12 | 4 | 29 | 22 | 0 | 0 | 2 | 0 | 10 | 0
13 | CCN(CC)CCCCNc1ncc2cc(-c3c(Cl)cccc3Cl)c(NC(=O)NC(C)(C)C)nc2n1 | 87 | 42 | 53 | 12 | 22 | 28 | 7 | 0 | 0 | 26
14 | CN(C)CCOc1ccc(-c2cc(-c3c[nH]nc3-c3ccccn3)ccn2)cc1 [GW835314] | 15 | 75 | 0 | 17 | 0 | 12 | 3 | 0 | 0 | 7
15 | Cc1cc2cn[nH]c2cc1-c1cccc2c(N)c(C(N)=O)nnc12 | 20 | 34 | 0 | 23 | 1 | 27 | 28 | 0 | 0 | 23
16 | Cc1cc(C(=O)Nc2ccc(Oc3ccc4nc(NC(=O)C5CC5)cn4n3)cc2)nn1-c1ccccc1 | 13 | 6 | 0 | 0 | 0 | 0 | 6 | 0 | 0 | 0
17 | Cl.Cl.Nc1nc(-c2ccc3c(N)n[nH]c3c2)cc(N2CCCC(NC(=O)c3ccccc3)C2)n1 (centres unmarked) [GSK2286775] | 34 | 2 | 0 | 0 | 0 | 19 | 55 | 0 | 0 | 15
18 | CCN(CC)CCOc1ccc(Nc2ncc3cc(-c4c(Cl)cccc4Cl)c(=O)n(C)c3n2)cc1 [SB-601273] | 100 | 97 | 100 | 6 | 29 | 57 | 0 | 0 | 17 | 0
19 | C=CC(=O)Nc1cc2c(Nc3ccc(F)c(Cl)c3)ncnc2cc1OCCCN1CCOCC1 [GW781483] | 0 | 66 | – | 0 | 19 | 3 | 39 | 0 | 0 | 0
20 | C[C@@H](Oc1cc(-c2cnn(C3CCNCC3)c2)cnc1N)c1c(Cl)ccc(F)c1Cl | 15 | 2 | 0 | 15 | 16 | 0 | 10 | 0 | 68 | 36
21 | O=C(NCCNc1ccnc(NCc2ccc(F)cc2)n1)c1cc2ccccc2s1 [GSK1379944] | 17 | 33 | 6 | 0 | 0 | 34 | 0 | 0 | 6 | 78
22 | CNC(=O)c1ccccc1Sc1ccc2c(/C=C/c3ccccn3)n[nH]c2c1 | 14 | 10 | 0 | 25 | 22 | 44 | 11 | 0 | 0 | 9
23 | Cc1n[nH]c2ccc(-c3cc(OC[C@@H](N)Cc4ccccc4)cnc3-c3ccoc3)cc12.O=C(O)C(F)(F)F.O=C(O)C(F)(F)F [GSK507358] | 12 | 82 | 0 | 0 | 0 | 21 | 34 | 0 | 80 | 49
24 | CC(C)N1C(=O)Cc2cc(Nc3ncc(C(F)(F)F)c(NCc4cccc(S(C)(=O)=O)c4)n3)ccc21 | 4 | 14 | 17 | 25 | 0 | 4 | 28 | 10 | 47 | 0
25 | C[C@H]1Oc2cc(cnc2N)-c2c(nn(C)c2C#N)CN(C)C(=O)c2ccc(F)cc21 | 19 | 25 | 0 | 95.8 | 2 | 0 | 0 | 94.3 | 21 | 0
26 | Cc1ccc(-n2nc(C(C)(C)C)cc2NC(=O)Nc2ccc(OCCN3CCOCC3)c3ccccc23)cc1 [GW839464] | 0 | 0 | 0 | 0 | 5 | 0 | 16 | 0 | 29 | 0
27 | COc1ccc(C[C@@H](CN)NC(=O)c2cc(Br)c(-c3ccnc4[nH]ccc34)s2)cc1.Cl.Cl [GSK1389063] | 0 | 56 | 40 | 99.8 | 67 | 96 | 39 | 98.8 | 0 | 8
